Tested on: T1, CDK11
T1 construct: gene CDK19
Conditions: concentration: 1 μM, replicates: in singlicate; n = 1
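Note: KINOMEscan kinase panel screen.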

SMILES | %Inh
Oc1ccc2ncnc(Nc3ccc(OCc4ccccc4)cc3)c2c1 [GI262866] | 36%
FC(F)(F)c1ccc(-c2cc(-c3c[nH]nc3-c3ccccn3)ccn2)cc1 [GW599550] | 17%
CCc1nc(-c2cccc(C)c2)c(-c2ccnc(NC(=O)c3ccccc3)c2)s1 | 5%
CN1c2ccc(-c3ccc(C(=O)NCCO)cc3)cc2-c2[nH]ncc2S1(=O)=O | 11%
O=C(c1ccc(-c2cc(-c3c[nH]nc3-c3ccccn3)ccn2)cc1)N1CCCC1 [GW792479] | 5%
COc1ccc(-c2oc3ncnc(N)c3c2-c2ccc(OC)cc2)cc1 [SB-589132] | 11%
CCc1nc(-c2cccc(N(C)S(=O)(=O)c3ccccc3)c2)c(-c2ccnc(Nc3ccc(N4CCN(C(C)=O)CC4)nc3)n2)s1 [GSK1645895] | 6%
Fc1cccc(COc2ccc(Nc3ncnc4cc[nH]c34)cc2Cl)c1 | 26%
Cl.c1ccc(Cn2ncc3cc(Nc4ncnc5ccccc45)ccc32)cc1 [GW273749] | 4%
COC(=O)c1cccc(NC(=O)NCCNc2ccnc(Nc3ccc(F)cc3)n2)c1 [GSK1379883] | 16%
Cl.c1ccc(Cn2ccc3cc(Nc4ncnc5ccccc45)ccc32)cc1 [GW275568] | 19%
COc1ccc(Nc2nccc(N3CCC(NC(=O)c4cccc(NC(C)=O)c4)C3)n2)cc1 (centres unmarked) [GSK1379732] | 15%
Nc1nccc2scc(-c3ccc4c(c3)CCN4C(=O)Cc3cc(F)ccc3F)c12 [GSK2587663] | 61%
Fc1ccc(Nc2nccc(-c3c(-c4ccc(Cl)cc4)nn4ncccc34)n2)cc1F [GW829058] | 18%
CS(=O)(=O)CCNCc1ccc(-c2ccc3ncnc(Nc4ccc(OCc5ccccc5)c(Cl)c4)c3c2)o1.Cl [GW574783] | 15%
Cn1ccc2ncnc(Oc3ccc(NC(=O)Nc4cccnc4)c(Cl)c3)c21 | 0%
COc1ccc(NC(=O)c2ccc(-c3cc(-c4nnc(C)o4)ccc3C)cc2)cc1 [GW595885] | 0%
NC(=O)c1sc(-n2cnc3ccccc32)cc1OCc1ccccc1F [GSK1024306] | 8%

SMILES | %Inh
Fc1ccc(-c2ncn(CCCNCc3ccccc3)c2-c2ccncc2)cc1 | 0%
CCC(CC)(CC)n1cnc2c(N)ncnc21 [SKF-97620] | 0%
N#Cc1ccc(Oc2ccc(Nc3ncnc4cc[nH]c34)cc2Cl)cc1 | 3%
O=C(Nc1n[nH]c2nc(-c3ccco3)c(Br)cc12)c1ccc(CN2CCCC2)cc1.O=C(O)[C@H](O)[C@@H](O)C(=O)O [SB-742352] | 0%
O=C(NCCCN1CCCC1=O)c1cnc(NCc2cc(Cl)ccc2Cl)nc1NC1CCNCC1 | 4%
O=C(Nc1ccccc1)Nc1ccc(Oc2ccc3nccn3n2)cc1 | 0%
CCCc1ccc(S(=O)(=O)NC2CCN(c3ccnc(Nc4ccc(OC)cc4)n3)C2)cc1 (centres unmarked) [GSK1379737] | 17%
COC(=O)c1c(-c2ccccc2)c2cc(Cl)ccc2c(=O)n1Cc1ccc(S(C)(=O)=O)cc1 | 0%
CC(C)N1CCC(n2cnc(-c3ccc(F)cc3)c2-c2ccnc(N)n2)CC1 [SB-223132] | 10%
Nc1n[nH]c2nnc(-c3ccccc3)cc12 [SB-517389] | 0%
C[C@H]1CC[C@@H](C(=O)Nc2ccccc2)CN1c1cc(-c2ccc3c(N)n[nH]c3c2)nc(N)n1 [GSK2283293] | 0%
CN1CCC(n2cnc(-c3ccc(F)cc3)c2-c2ccnc(NC3CCNCC3)n2)CC1 [SB-229482] | 0%
Fc1cccc(COc2ccc(Nc3ncnc4sc(-c5ccc[nH]5)cc34)cc2Cl)c1 [GW707818] | 5%
O=C(Nc1ccccc1F)NC1CCN(c2ccnc(Nc3ccc(F)cc3)n2)C1 (centres unmarked) [GSK1379722] | 19%
Clc1ccc(-c2cc(-c3c[nH]nc3-c3ccccn3)ccn2)cc1 [GW681251] | 0%
COc1cc2ncnc(Nc3ccc(OCc4ccccc4Br)c(Cl)c3)c2cc1OC.Cl [GI261590] | 21%
Cl.Cl.c1ccc(-c2cc3ccncc3cc2OC2CCNCC2)cc1 [GSK1122999] | 12%
